# The whole screen tested about 310,000 compounds, of which about 3,900 (1.3%) were called active.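 Rule for the calls: active = compounds whose thallium flux B-score, printed positive for inhibition, exceeds three library SD while starting fluorescence stays within three; inactive = the rest.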 This excerpt belongs to a sample that is enriched for actives.
# Target: Potassium voltage-gated channel subfamily KQT member 1 (Homo sapiens) (UniProt P51787)
# Test: inhibitors of human KCNQ1 channel, primary screen, cell-based, thallium flux, high-throughput (AID 2642);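 note: channel opened by potassium depolarization with thallium stimulus after 20 min compound exposure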
# Settings: CHO-K1 KCNQ1, FluxOR thallium flux fluorescence, at 10 µM; active compounds read high
# Sequence of Potassium voltage-gated channel subfamily KQT member 1 (Homo sapiens) (P51787 whole entry, looked up): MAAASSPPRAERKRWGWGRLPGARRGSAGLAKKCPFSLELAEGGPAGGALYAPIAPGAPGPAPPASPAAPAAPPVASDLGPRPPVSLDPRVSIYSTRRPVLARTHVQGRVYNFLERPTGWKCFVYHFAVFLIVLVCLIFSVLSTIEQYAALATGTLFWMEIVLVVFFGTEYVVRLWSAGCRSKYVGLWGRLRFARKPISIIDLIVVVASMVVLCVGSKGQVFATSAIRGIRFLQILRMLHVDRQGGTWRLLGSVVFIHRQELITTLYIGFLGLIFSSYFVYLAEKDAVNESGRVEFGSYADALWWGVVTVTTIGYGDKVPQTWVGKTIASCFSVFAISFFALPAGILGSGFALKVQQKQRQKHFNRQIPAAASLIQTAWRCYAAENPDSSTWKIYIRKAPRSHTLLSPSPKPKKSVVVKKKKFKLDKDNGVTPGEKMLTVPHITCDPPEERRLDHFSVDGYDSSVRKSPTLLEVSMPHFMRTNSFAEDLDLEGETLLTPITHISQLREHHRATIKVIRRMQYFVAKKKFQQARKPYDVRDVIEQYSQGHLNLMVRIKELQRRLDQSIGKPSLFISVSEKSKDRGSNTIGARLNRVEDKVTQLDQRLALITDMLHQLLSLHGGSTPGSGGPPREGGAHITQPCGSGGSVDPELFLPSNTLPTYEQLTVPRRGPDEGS
row,SMILES,B-score
1,O=S(=O)(c1ccccc1)c1nc(Cc2ccccc2)oc1N1CCOCC1,inactive
2,CCOC(=O)C1CCCN(C(=O)CN(c2ccc(OC)cc2)S(=O)(=O)c2c(C)noc2C)C1 (stereo unspecified),inactive
3,C=CCC1(CC=C)CCCN1C(=O)CC1C(=O)NCCN1Cc1ccccc1OC (stereo unspecified),inactive
4,COc1cccc(NC(=O)[C@H](Cc2c[nH]c3ccccc23)NC(=O)[C@@H]2Cc3ccccc3CN2)c1,inactive
5,S=C(NCc1ccc(Cl)cc1)NC1CCCCC1,inactive
6,COc1ccc(C(CNC(=O)c2ccc(S(=O)(=O)Nc3ccccc3C)cc2)N2CCOCC2)cc1 (stereo unspecified),inactive
7,Cc1ccc2c(c1)N(CC(=O)NCC1CCCO1)C(=O)CO2 (stereo unspecified),inactive
8,COc1ccc(N2CCN(C(=O)c3cn(C)c4ccc(S(=O)(=O)N5CCOCC5)cc4c3=O)CC2)cc1,inactive
9,CCC(=C/c1sc2ccc3ccccc3c2[n+]1C)/C=C1\Sc2ccc3ccccc3c2N1C,19 (active)
10,Cc1cccc(NC(=S)NC23CN4CN(CN(C4)C2)C3)c1,inactive
11,Cc1ccccc1NC(=O)CSc1ccc2nnc(-c3ccccn3)n2n1,inactive
12,Cc1ccccc1N1CCN(S(=O)(=O)c2ccc3ccccc3c2)CC1,inactive
13,O=C(COC(=O)c1cccs1)NCc1cccs1,inactive
14,Cc1nc2c(C(=O)NCc3cccs3)cnn2c(C)c1Cc1ccc(F)cc1,inactive
15,Cc1nn(C)cc1N1C(=O)c2cccc3c(N)ccc(c23)C1=O,22 (active)
16,COc1ccc(-c2nn(-c3ccccc3)cc2C(=O)Nc2nc(CC(C)=O)ns2)cc1,inactive
17,CS(=O)(=O)N1CCc2nc(-c3ccccc3)sc2C1,inactive
18,CCCN1CNC(=S)N(CCc2ccccc2)C1,inactive
19,CCOC(=O)N1CCN(C(=O)c2ccc(S(=O)(=O)Nc3cccc(C(F)(F)F)c3)cc2)CC1,inactive
20,S=C(NCCCc1ccccc1)Nc1ccc(Br)cc1,7 (active)
21,CCOC(=O)C1CCN(c2ncnc3c2oc2ccc(Br)cc23)CC1,9 (active)
22,Cc1ccc(N2CCN(S(=O)(=O)c3ccc(F)cc3)CC2)c(C)c1,7 (active)

row,SMILES,B-score
1,COC(=O)c1nc(NC(=O)c2ccc(C(C)(C)C)cc2)n[nH]1,inactive
2,CCOC(=O)C1CCc2nc3ccccc3c(=O)n21 (stereo unspecified),inactive
3,O=C(/C=C/Sc1ncn[nH]1)c1ccc(Cl)cc1,7 (active)
4,O=C(CN1C(=O)NC2(CCCCC2)C1=O)NCCc1c[nH]c2ccccc12,inactive
5,COCn1c(C(O)c2ccccc2)cc2ccccc21 (stereo unspecified),inactive
6,O=C1c2ccccc2C(=O)c2c1cccc2N1CCN(C/C=C/c2ccccc2)CC1,inactive
7,Cc1ccc(-c2nc(-c3cccnc3)sc2CC(=O)Nc2ccc(C)c(Cl)c2)cc1,11 (active)
8,COc1ccc(OC)c2[nH]c(=O)c(CCNC(=O)C(=O)c3c[nH]c4ccccc34)cc12,inactive
9,COCCNC(=O)C(c1ccc(O)cc1)N(C(=O)CCC(=O)Nc1nccs1)c1ccc(C)cc1 (stereo unspecified),inactive
10,CCOc1ccc(OCCSc2nc3ccccc3n2CC(=O)O)cc1,inactive
11,O=c1onc(-c2c(F)cccc2F)n1-c1ccccc1Cl,inactive
12,O=C(CCC1CCCCC1)Nc1cc(C(F)(F)F)ccc1N1CCOCC1,inactive
13,O=C(Nc1cccc(F)c1)NC1CCCCCCC1,inactive
14,CCOC(=O)C1=C(C)Nc2sc(C(=O)c3ccc(Br)cc3)c(N)c2C1c1ccc(C(=O)OC)cc1 (stereo unspecified),8 (active)
15,CC1(C(=O)O)CCC(C(=O)Nc2ccc(Cl)c(Cl)c2)C1(C)C (stereo unspecified),inactive
16,Cc1csc(NC(=O)CSc2nnc(-c3cccnc3)o2)n1,inactive
17,COC(=O)CN1C(=O)[C@H]2[C@@H](/C=C/c3ccccc3)N3C(=O)CN(Cc4ccccc4)C(=O)[C@@]3(Cc3ccccc3)[C@H]2C1=O,inactive
18,COc1ccccc1C(=O)NC(CCSC)C(=O)N1CCN(C/C=C/c2ccccc2)CC1 (stereo unspecified),inactive
19,COC(=O)c1ccc(COC(=O)C2CCN(S(=O)(=O)c3c(Cl)cccc3Cl)CC2)o1,inactive
20,O=C(COC(=O)c1cc2c(s1)CCCC2)NCc1ccccc1Cl,inactive
21,COc1ccc(C)cc1NC(=O)Nc1ccccc1SC,inactive
22,CC1CCCN(S(=O)(=O)c2ccc(N(C(=O)c3cnccn3)C(C(=O)NC3CCCCC3)c3cccs3)cc2)C1 (stereo unspecified),inactive

row,SMILES,B-score
1,CCOC(=O)C1(CCOc2ccccc2)CCN(Cc2ccc(C#CCCO)cc2)CC1,inactive
2,Cc1c(C(=O)NCCCc2ccccc2)cccc1[N+](=O)[O-],inactive
3,CC(=O)NCc1ccc(S(=O)(=O)NC2CCN(Cc3ccccc3)CC2)cc1,inactive
4,CN(C)CCCN(C(=O)c1ccc(S(=O)(=O)N2CCCc3ccccc32)cc1)c1nc2ccc(F)cc2s1,inactive
5,COc1cc(C(=O)Nc2oc(-c3ccccc3)c(-c3ccccc3)c2C#N)cc(OC)c1OC,inactive
6,Cc1noc(C)c1CSCC(=O)Nc1ccc(Br)cc1Cl,inactive
7,Cc1nc(Nc2ccccc2F)c2nnn(Cc3ccccc3Cl)c2n1,inactive
8,COc1ccccc1N1CCN(C(=O)c2cc3c(-c4ccc(Cl)cc4)nn(C)c3s2)CC1,inactive
9,CC[n+]1cc(C)ccc1/C=C/c1ccc(N(C)C)cc1,14 (active)
10,Cc1cc(/C=C2/C(=N)N3C(=NC2=O)SN=C3S(C)(=O)=O)c(C)n1-c1ccccc1,inactive
11,S=C(Nc1cccnc1)Nc1ccccn1,inactive
12,CCS(=O)(=O)C1=NSC2=NC(=O)/C(=C\c3cc(C)n(-c4cccc(OC)c4)c3C)C(=N)N21,8 (active)
13,CCOC(=O)C1CCN(Cc2coc3ccc(Cl)cc3c2=O)CC1,inactive
14,CCOc1ccc(CN(Cc2ccco2)C(c2cccs2)c2nnnn2C(C)(C)C)cc1 (stereo unspecified),7 (active)
15,Cc1cccc(NC(=O)c2ccc3c(=O)n(CC4CCCO4)c(=S)[nH]c3c2)c1 (stereo unspecified),inactive
16,CCOC(=O)CC1C(=O)NCCN1c1nc2c(C)cccn2c(=O)c1/C=C1\SC(=S)N(C(C)CC)C1=O (stereo unspecified),inactive
17,O=C(CCNC(=O)c1ccc(Br)cc1)NCCCc1ccccc1,inactive
18,CCOc1ccc(CN(Cc2ccco2)S(=O)(=O)c2ccc(-n3cnnn3)c(OC)c2)cc1,inactive
19,Cc1cccc(Nc2ccccc2C(=O)NCc2ccco2)c1C,9 (active)
20,CCC(C)Sc1nnc(-c2c[nH]c3ccccc23)n1CCOC (stereo unspecified),inactive
21,O=C(NCCCN1CCOCC1)c1ccc2c(c1)N(Cc1cccc(F)c1)C(=O)c1ccccc1S2,inactive
22,Nc1cc(OC(=O)c2ccccc2Br)nn1S(=O)(=O)c1ccccc1,inactive

# Source: PubChem BioAssay AID2642 (Johns Hopkins Ion Channel Center, 2010)
